Gli-Sufu block: Gli-Sufu pathway antagonism; Sufu-KO-LIGHT fibroblasts, Gli luciferase reporter luminescence; 340,000 compounds, 0.74% hits; inhibition, % at 5 µM;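 active = inhibition above about 55%, limit read from the data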
Beta apoptosis: beta cell apoptosis inhibition | INS-1E cytokine-induced death, ATP luminescence, 48 h; percent of positive-control rescue, neutral wells zero | protection from apoptosis, % (test concentration not listed) | 300,000 compounds, 0.8% hits | AID 435005;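 active = Every replicate reaches about 75%, or at least half do and their mean reaches it too, limit read from the data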;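 also: higher means more ATP so stronger rescue from cytokine killing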
CSC inhib: cancer stem cell inhibition | cancer stem cell-like cells viability, luminescence | inhibition, % at 7.5 µM | 300,000 compounds, 1.1% hits; in the data active = inhibition above about 75%; tested in HMLE shEcad cells
PAX8 inh HTS: inhibitors of PAX8 transcriptional activity in RMG-I cells. RMG-I TPO-luciferase reporter, SteadyGlo, 24 h. inhibition, % at 12.6 µM. 360,000 compounds, 1.2% hits;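 active = mean replicate inhibition at least 60% with every replicate also reaching 60%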;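 also: luciferase light reporting Pax8 driven TPO promoter activity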
Shn3 3UTR inh: Schnurri-3 reporter inhibition in Clone20 osteoblasts. Clone20 osteoblast Shn3 3'UTR firefly luciferase, 24 h. inhibition, % at 12.5 µM. 360,000 compounds, 0.52% hits. AID 588674;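 active = mean inhibition of at least 75% with every replicate also reaching 75%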
Mdm2-MdmX inh: disrupts the human Mdm2-MdmX interaction | SaOS-2 split-luciferase Mdm2/MdmX complementation, luminescence | inhibition, % at 8 µM | 330,000 compounds, 3% hits | O15151+Q00987 | AID 485346;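 active = inhibition of at least 50% at 8 µM in the primary screen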
Target sequence (O15151 whole entry, looked up): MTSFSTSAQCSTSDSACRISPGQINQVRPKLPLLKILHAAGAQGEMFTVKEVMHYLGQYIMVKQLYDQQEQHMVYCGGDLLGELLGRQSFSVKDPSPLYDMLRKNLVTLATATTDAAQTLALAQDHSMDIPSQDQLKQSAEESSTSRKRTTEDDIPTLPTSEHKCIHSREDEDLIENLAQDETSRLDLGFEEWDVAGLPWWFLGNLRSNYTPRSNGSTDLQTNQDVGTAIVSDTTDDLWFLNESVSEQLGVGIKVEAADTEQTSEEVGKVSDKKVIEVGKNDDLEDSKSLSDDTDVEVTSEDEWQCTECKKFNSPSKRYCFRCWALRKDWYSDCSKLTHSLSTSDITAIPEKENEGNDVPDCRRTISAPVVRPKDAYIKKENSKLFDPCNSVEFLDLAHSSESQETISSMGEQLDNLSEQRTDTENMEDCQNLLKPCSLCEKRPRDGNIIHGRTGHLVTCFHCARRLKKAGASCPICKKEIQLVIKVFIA
Target sequence (Q00987 whole entry, looked up): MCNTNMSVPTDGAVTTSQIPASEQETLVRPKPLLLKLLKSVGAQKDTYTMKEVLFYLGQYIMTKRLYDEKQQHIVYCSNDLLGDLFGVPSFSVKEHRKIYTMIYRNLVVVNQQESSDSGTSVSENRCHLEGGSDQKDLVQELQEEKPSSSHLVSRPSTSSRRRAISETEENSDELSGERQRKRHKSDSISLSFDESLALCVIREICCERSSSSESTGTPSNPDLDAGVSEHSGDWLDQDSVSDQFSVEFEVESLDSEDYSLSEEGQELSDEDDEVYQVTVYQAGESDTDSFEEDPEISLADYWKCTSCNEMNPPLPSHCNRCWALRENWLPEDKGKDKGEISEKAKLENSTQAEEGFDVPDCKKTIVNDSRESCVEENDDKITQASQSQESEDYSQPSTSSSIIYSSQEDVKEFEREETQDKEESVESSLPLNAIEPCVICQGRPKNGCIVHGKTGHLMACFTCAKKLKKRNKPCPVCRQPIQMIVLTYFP
A number is an active result; ! = not active in a repeat. Rows were chosen to be rich in hits. Some 4% of all compounds tested hit in one or more screens of this group.

`O=C(NCC[C@@H]1CC[C@@H](NC(=O)C2CCCCC2)[C@H](CO)O1)c1cc(Cl)cc(Cl)c1` gave PAX8 inh HTS inactive.
C[C@H]1CCCCO[C@@H](CN(C)C)[C@@H](C)CN([C@@H](C)CO)C(=O)c2cc(NC(=O)Nc3ccc(C(F)(F)F)cc3)ccc2O1 was read as PAX8 inh HTS 88.
Screening CCOc1ccc(CCN2C(=O)C(=O)N([C@@H](CC(C)C)CN3CCC[C@@H]3CN3C(=O)C(=O)NC[C@@H]3CC(C)C)C[C@@H]2Cc2ccccc2)cc1 returned PAX8 inh HTS inactive and Shn3 3UTR inh inactive.
`c1ccc(N/N=C(\Cc2ncc[nH]2)c2ccccc2)cc1` gave Gli-Sufu block inactive, Beta apoptosis inactive, CSC inhib inactive, PAX8 inh HTS inactive, Shn3 3UTR inh inactive and Mdm2-MdmX inh inactive.
Screening Cc1ccc(C2=NOC(=O)/C2=C\C=C\c2ccccc2)cc1 returned Gli-Sufu block inactive, PAX8 inh HTS inactive and Shn3 3UTR inh 94.7.
`COCCNC(=O)C[C@@H]1C[C@H]2c3cc(NC(=O)c4cccnc4)ccc3O[C@H]2[C@H](CO)O1` gave PAX8 inh HTS inactive.
Screening C[C@@H]1CN([C@@H](C)CO)C(=O)c2cc(NC(=O)c3ccccc3)ccc2O[C@@H](C)CCCCO[C@@H]1CN(C)Cc1ccc(C(F)(F)F)cc1 returned PAX8 inh HTS 77! and Shn3 3UTR inh inactive.
For Cc1ccc(NC(=S)NCCSc2ccc(Cl)cc2)cc1 the results were Gli-Sufu block inactive, Beta apoptosis inactive, CSC inhib inactive, PAX8 inh HTS inactive, Shn3 3UTR inh inactive and Mdm2-MdmX inh inactive.
Screening O=C(NCCc1ccncc1)[C@H]1N[C@H]2c3ccc(/C=C/c4ccccc4)c(=O)n3C[C@H]2[C@@H]1CO returned PAX8 inh HTS inactive.
C[C@@H]1CN([C@@H](C)CO)S(=O)(=O)c2ccc(C#CC3CCCC3)cc2O[C@@H]1CN(C)Cc1cncnc1 was read as PAX8 inh HTS inactive.
C[C@@H]1CCCCO[C@@H](CN(C)Cc2ccc(C(F)(F)F)cc2)[C@H](C)CN([C@H](C)CO)C(=O)c2cc(NC(=O)c3ccccc3)ccc2O1 was read as PAX8 inh HTS 91.
CCOc1ccc2c(CC)cc(=O)oc2c1OCC was read as Gli-Sufu block inactive, Beta apoptosis inactive, CSC inhib inactive, PAX8 inh HTS 101.9, Shn3 3UTR inh inactive and Mdm2-MdmX inh inactive.
Screening O=C(C1CCC1)N1CCc2cc(S(=O)(=O)Nc3ccc4c(c3)OCCO4)ccc21 returned Gli-Sufu block inactive, Beta apoptosis 78.6, CSC inhib inactive, Shn3 3UTR inh inactive and Mdm2-MdmX inh inactive.
`Cc1ccc(S(=O)(=O)Nc2ccc3c(c2)C(=O)N([C@@H](C)CO)C[C@@H](C)[C@@H](CN(C)S(=O)(=O)c2ccc(C)cc2)OCCCC[C@@H](C)O3)cc1` gave PAX8 inh HTS 66.5.
O=C1C=CC(=O)N1c1ccccc1N1C(=O)C=CC1=O was read as Gli-Sufu block inactive, PAX8 inh HTS inconclusive and Shn3 3UTR inh 94.
Screening Cc1ccc[n+](C2=C([O-])c3ccccc3C(=O)C2=O)c1 returned PAX8 inh HTS inactive.
For CCN(CC)C(=O)[C@H]1C[C@H](CC(=O)NCc2ccco2)C(=O)N2CCc3c([nH]c4ccc(Cl)cc34)[C@]12C the results were Gli-Sufu block inactive, PAX8 inh HTS inactive, Shn3 3UTR inh inactive and Mdm2-MdmX inh inactive.
For Cc1ccc(/C=C/C(=O)Nc2ccc(Oc3ccccc3)cc2)o1 the results were Gli-Sufu block inactive, Beta apoptosis inactive, CSC inhib 88.3, PAX8 inh HTS inactive and Shn3 3UTR inh inactive.
Cc1ccc(S(=O)(=O)Nc2ccc3c(c2)C(=O)N([C@@H](C)CO)C[C@H](C)[C@H](CN(C)CC2CCCCC2)OCCCC[C@H](C)O3)cc1 was read as PAX8 inh HTS inactive.
`C[C@@H]1CN([C@H](C)CO)C(=O)c2cc(NC(=O)Nc3ccc(C(F)(F)F)cc3)ccc2O[C@@H](C)CCCCO[C@H]1CN(C)C(=O)Nc1ccc(C(F)(F)F)cc1` gave PAX8 inh HTS 96.
COc1ccc(NC(=O)N(C)C[C@H]2OCCCC[C@H](C)Oc3ccc(NC(=O)c4ccccc4)cc3C(=O)N([C@H](C)CO)C[C@@H]2C)cc1 was read as PAX8 inh HTS inactive.
C[C@H](CO)N1C[C@H](C)[C@H](CN(C)C(=O)CN2CCOCC2)Oc2ncc(-c3cncnc3)cc2C1=O was read as PAX8 inh HTS inactive.
